Screening data deposited in PubChem BioAssay by several laboratories.
CHT PAM – allosteric activators of human choline transporter CHT | Q9GZV3 | CHT-expressing cells, membrane potential dye, choline EC20; stronger effect = higher value; LV-AA mutant CHT in HEK293 cells | B-score at 10 µM | actives 0.49% (n = 310,000);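 active = initial fluorescence not abnormally high and integrated response B-score, plate-corrected, over 3 SD above library mean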
PREPL inh – human PREPL enzyme inhibition. recombinant PREPL, fluorescence polarization activity-based probe. Q4J6C6. inhibition, % at 5.96 µM. actives 0.68% (n = 320,000). AID 2751; in the data active = inhibition above about 43%;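 also: 0% = enzyme with DMSO and 100% = wells lacking enzyme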
AI-2 QS modul – Vibrio harveyi AI-2 quorum sensing modulation; Vibrio harveyi JMH597 AI-2 luminescence/OD600 ratio, 9 h; stronger effect = lower value; strain lacks LuxN and CqsS sensors; 0 = neutral-control median; activity change, % at 7.5 µM; actives 0.4% (n = 300,000); AID 2094; in the data active = activity change below about -75%, passing the limit was not always enough;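 also: luminescence divided by OD600 gain over 9 h not by final OD600 alone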
CHT inh – inhibitors of human choline transporter CHT; Q9GZV3; CHT-expressing cells, membrane potential dye, choline response; stronger effect = lower value; B-score at 10 µM; actives 0.86% (n = 310,000); AID 488975;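 active = B-score over 3 SD under the library average, and starting fluorescence ratio not unusually high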;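 also: choline stimulus applied at its EC90 after an EC20 pre-addition; B-score computed on integrated fluorescence ratio after choline addition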
ALR H2O2 inh – inhibitors of human sulfhydryl oxidase ALR; actives 3.8% (n = 290,000); inhibition, % (no concentration beside the values); P55789; AID 485317; purified ALR, DTT oxidation, H2O2 HRP-luminol luminescence;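 active = mean replicate inhibition above about 79%, with every replicate also reaching it, limit read from the data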
Target sequence (P55789 whole entry, looked up): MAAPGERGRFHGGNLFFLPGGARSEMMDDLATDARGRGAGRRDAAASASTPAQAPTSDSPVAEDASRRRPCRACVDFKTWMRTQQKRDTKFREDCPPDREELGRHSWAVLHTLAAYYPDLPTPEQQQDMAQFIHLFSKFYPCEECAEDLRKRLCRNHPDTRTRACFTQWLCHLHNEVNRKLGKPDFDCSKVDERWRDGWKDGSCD
CHT activ conf – confirmation of human choline transporter (CHT) activators. actives 91% (n = 2,500). AID 504833. CHT-expressing cells, membrane potential dye fluorescence (FDSS); % of choline EC20–EC90 response window; HEK293 expressing CHT LV-AA mutant; choline added at its EC20. shares compounds with CHT PAM. activation, % at 10 µM;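 active = primary screen active, with duplicate mean activation above negative control mean plus 3 SD, cut at about 11% in these data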
HEK293 MP dye – CHT activator counter-screen hit in parental HEK293 cells | AID 623908 | membrane potential dye fluorescence (FDSS); measured after EC20 choline addition | ratio readout change at 10 µM, hits read low | actives 62% (n = 2,500) | shares compounds with CHT PAM;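 active = duplicate-averaged ratio beyond 3 SD from buffer wells, up or down, though filed actives are nearly all decreases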
* = called active by the depositor. Hits are enriched below; roughly 5% of the tested compounds scored in any of these assays.

Screening CCCCNC(=S)N(C)/N=C/c1c(F)c(F)c(F)c(F)c1F returned CHT PAM 6.5*, PREPL inh -1, AI-2 QS modul 6, CHT inh inactive, ALR H2O2 inh -29, CHT activ conf 17* and HEK293 MP dye inactive.
Screening COc1ccc(N(C(C)=O)c2nc(C)cc(C)c2C#N)c(OC)c1 returned CHT PAM inactive, PREPL inh 16, AI-2 QS modul 22, CHT inh inactive and ALR H2O2 inh 0.
For Cc1cc(C)c2c(CN3CCN(C)CC3)cc(=O)oc2c1 the results were CHT PAM inactive, PREPL inh 14, AI-2 QS modul 31, CHT inh inactive, ALR H2O2 inh -3, CHT activ conf 46* and HEK293 MP dye -42*.
`COc1ccc(CNC(=O)CN(C(=O)c2csnn2)c2ccc(F)cc2)cc1` gave CHT PAM inactive, PREPL inh 6, CHT inh inactive and ALR H2O2 inh -21.
COC(=O)C1=C(CS(=O)(=O)c2ccccc2)NC(=O)NC1c1ccc(O)cc1 (stereo unspecified) was read as CHT PAM inactive, PREPL inh 8, AI-2 QS modul 21, CHT inh inactive and ALR H2O2 inh 4.
CCOc1ccc(NC2c3ccccc3C(=O)N2Cc2ccc3c(c2)OCO3)cc1 (stereo unspecified) was read as CHT PAM inactive, PREPL inh -1, AI-2 QS modul 4 and CHT inh inactive.
For CC1CCN(CCCn2c(SCC(=O)Nc3ccccc3Cl)nc3ccccc3c2=O)CC1 the results were CHT PAM 6.4*, PREPL inh -6, AI-2 QS modul 16, CHT inh inactive, ALR H2O2 inh -34, CHT activ conf 52* and HEK293 MP dye -34*.
`CC(=O)Oc1c(Cl)cc(N(C(C)=O)S(=O)(=O)c2ccccc2)c2ccccc12` gave CHT PAM inactive, PREPL inh 18, AI-2 QS modul 0 and CHT inh inactive.
`Cc1nnc(NCCc2ccccc2)c2ccccc12` gave CHT PAM 7.2*, PREPL inh 22, AI-2 QS modul 32, CHT inh inactive, CHT activ conf 39* and HEK293 MP dye -49*.
For Cc1cc2c(cc1C)[n+](C)cn2CC(O)COCc1ccccc1 (stereo unspecified) the results were CHT PAM inactive, PREPL inh 14, AI-2 QS modul -8, CHT inh inactive, ALR H2O2 inh 0, CHT activ conf 48* and HEK293 MP dye -35*.
CN(C)c1ccc(/C=N/NC2=NS(=O)(=O)c3ccccc32)cc1 was read as CHT PAM inactive, PREPL inh 12, AI-2 QS modul 12, CHT inh inactive and ALR H2O2 inh 50.
`Cc1nn2c(NCCCN(C)C)c3c(nc2c1-c1ccccc1)CCC3` gave CHT PAM 8.2*, PREPL inh 22, AI-2 QS modul 11, CHT inh inactive, ALR H2O2 inh 88*, CHT activ conf 45* and HEK293 MP dye -57*.
Screening O=C(NC1CCCCCCC1)c1cc(-c2ccccn2)nc2ccccc12 returned CHT PAM 6.8*, PREPL inh 5, AI-2 QS modul 9, CHT inh inactive, ALR H2O2 inh 30, CHT activ conf 10* and HEK293 MP dye inactive.
For Cc1cc(C)c2ccc(N)nc2c1O the results were CHT PAM inactive, PREPL inh 1, AI-2 QS modul 19, CHT inh inactive, ALR H2O2 inh 91*, CHT activ conf 42* and HEK293 MP dye -53*.
Screening Cc1ccc(C(=O)CSc2nnc(CNc3ccc(C)cc3C)o2)cc1 returned CHT PAM inactive, PREPL inh 9, AI-2 QS modul 14, CHT inh inactive and ALR H2O2 inh 8.
CN(C)CC1CCCCC1C1(O)c2ccccc2CSc2sccc21 (stereo unspecified) was read as CHT PAM inactive, PREPL inh 7, CHT inh inactive, ALR H2O2 inh 1, CHT activ conf 13* and HEK293 MP dye inactive.
Screening Cc1ccccc1Nc1ncnc2c1cnn2C returned CHT PAM inactive, PREPL inh 2, AI-2 QS modul -1, CHT inh inactive and ALR H2O2 inh -5.
For COc1ccc2c(c1)c(C(=O)CN1CCC3(CC1)OCCO3)c(C)n2C the results were CHT PAM 6.4*, PREPL inh 16, AI-2 QS modul 8, CHT inh inactive, ALR H2O2 inh -7, CHT activ conf 15* and HEK293 MP dye -41*.
For CCN(CC)S(=O)(=O)c1ccc2c(c1)nc(-c1ccccn1)n2C the results were CHT PAM inactive, PREPL inh -3, AI-2 QS modul 28, CHT inh inactive and ALR H2O2 inh -8.
For COc1ccc2c(c1)c(C(=O)CN1CCOCC1)c(C)n2C the results were CHT PAM inactive, PREPL inh 1, AI-2 QS modul -8, CHT inh inactive, ALR H2O2 inh -30, CHT activ conf 38* and HEK293 MP dye -37*.
Cc1cc(NC(=O)C(C)SCC(=O)N(C)CC(=O)Nc2ccccc2Br)no1 (stereo unspecified) was read as CHT PAM inactive, PREPL inh 20, AI-2 QS modul 12, CHT inh inactive and ALR H2O2 inh -3.
`O=C(Nc1cccc(Cl)c1)NC1(C(=O)NCc2cccs2)CCCCC1` gave CHT PAM inactive, PREPL inh -3, AI-2 QS modul 37, CHT inh inactive and ALR H2O2 inh 7.
Cc1ccc(-n2c(SCC(=O)N3CCCCC3)nc(O)c(Cc3ccccc3)c2=O)cc1 was read as CHT PAM inactive, PREPL inh 4, AI-2 QS modul 2, CHT inh inactive and ALR H2O2 inh 12.
Screening Cc1ccc(C)c(CSc2ccc3nnc(-c4ccccn4)n3n2)c1 returned CHT PAM inactive, PREPL inh 20, AI-2 QS modul 18 and CHT inh inactive.
